# Results as given in PubChem BioAssay AID463173 (ICCB-Longwood Screening Facility, Harvard Medical School, 2010).
# The whole screen tested about 52,000 compounds, of which about 4,300 (8.3%) were called active. The full list was thinned out, with actives kept by preference. Unmarked numbers belong to inactive results. No stated cut-off is given here; in the data, active means survival mostly below about 52% (no sharp cut-off); inactive means mostly above about 56%.
# Tested on: DeltatarO mutant
# Test: growth inhibition of S. aureus wild type versus tarO mutant, primary screen, teichoic acid synthesis inhibitors, RN4220, OD600 (AID 463173)
# Details: OD600, 18 h, active compounds read low, screened at 18.75 µg/mL (by protocol)
row,SMILES,survival
1,Cc1ccccc1-c1nc(CN2CCCC(C(=O)NCc3ccc(Cl)cc3)C2)c(C)o1 (stereo unspecified),61%
2,O=C(NC1CCCCC1)c1ccc(CSc2nc3cccnc3n2Cc2ccc(F)cc2)cc1,25% (active)
3,CCOc1ccc(NS(=O)(=O)c2ccc(NC(=O)N3CCCC3)cc2)cc1,101%
4,CCN(C(=O)CSc1nc2ccccc2nc1Cc1cccc(OC)c1)c1cccc(C)c1,0% (active)
5,COC(=O)c1nnn(CC(=O)Nc2c(C)cccc2C)c1N,87%
6,N#CC1=C(N)NC(SCC(=O)Nc2ccc(Br)cc2)=C(C#N)C12CCCCC2,12% (active)
7,Cc1ccccc1CNC(=O)C(=O)NCC(c1ccco1)S(=O)(=O)c1ccccc1 (stereo unspecified),92%
8,O=C(CCOc1ccccc1)N(Cc1cccnc1)c1nc2c(Cl)cccc2s1,80%
9,Cc1ccc(NC(=O)CSc2ccc(-c3ccccn3)nn2)cc1F,49%
10,Cc1ccc(CN(C(=O)COc2ccccc2[N+](=O)[O-])c2ccccn2)cc1,46%
11,Cc1cccc(CN2C(=O)c3ccccc3Sc3ccc(C(=O)NCc4ccco4)cc32)c1,102%
12,COc1ccc(N2CCN(c3oc(-c4ccc(COc5cccc(C)c5)o4)nc3C#N)CC2)cc1,102%
13,CC(=O)c1cccc(NC(=O)c2nc(-c3ccccc3)n(-c3cccc(C)c3)n2)c1,64%
14,COc1ccc(S(=O)(=O)N/N=C(/C2CCCCC2)C(F)(F)F)cc1,35% (active)
15,COc1cc(S(=O)(=O)NCCc2c(C)[nH]c3ccccc23)c(C)cc1C,56%
16,COc1ccc(NC(=O)CCCSc2nc(-c3ccco3)cc(C(F)(F)F)n2)c(OC)c1,16% (active)
17,Cc1ccc(C(=O)c2oc3ccccc3c2NC(=O)COc2ccc(Cl)c(C)c2)cc1,90%
18,COc1ccc(-n2c(=O)c3ccccc3n(Cc3ccccc3Cl)c2=O)cc1,110%
19,Cc1ccc(C(=O)c2cn(Cc3ccccc3)c3ccccc3c2=O)cc1,75%
20,COc1ccc(NC(=O)Cn2nc(-c3ccccc3)c3cnc4ccc(C)cc4c32)cc1,63%
21,COc1ccc(C(=O)NCc2cn3ccc(C)cc3n2)cc1,96%
22,COc1ccc(-c2nnc(SCC(=O)NC3CCCC3)nc2-c2ccc(OC)c(OC)c2)cc1OC,47% (active)
23,O=C(Nc1ccc(-c2nc3cc(NC(=O)c4ccc(Cl)cc4)ccc3o2)cc1)c1ccc(Cl)cc1,88%

row,SMILES,survival
1,COc1ccc(NC(=O)C2=C(C)Nc3nc(SCc4ccccc4C)nn3C2c2ccc(Br)cc2)cc1 (stereo unspecified),80%
2,CC(C)c1ccc(NC(=O)C2CCCN2S(=O)(=O)c2ccc3nc(-c4ccccc4)[nH]c3c2)cc1 (stereo unspecified),44%
3,CCc1cccc(C)c1NC(=O)c1cc(S(=O)(=O)N2CCC3(CC2)OCCO3)ccc1F,116%
4,Cc1cccc2nc(-c3ccc(N(C)C)cc3)c(Nc3ccc4c(c3)OCO4)n12,102%
5,COc1ccccc1CNS(=O)(=O)c1cnc(N)nc1,89%
6,O=C(CN1C(=O)CCc2cc(S(=O)(=O)N3CCOCC3)ccc21)NCc1ccc(F)cc1,93%
7,COc1ccccc1NC(=O)CSc1nc(-c2ccc(C(C)(C)C)cc2)c(C#N)c(=O)[nH]1,52%
8,CCC(=O)Nc1ccccc1-c1nc2ccccc2n(C(C)C(=O)Nc2cccc(Cl)c2C)c1=O (stereo unspecified),42% (active)
9,Cc1ccc2c(=O)cc(C(=O)Nc3sc4c(c3C(=O)NCc3ccco3)CCCC4)oc2c1C,80%
10,CN1C(=O)Cc2cc(S(=O)(=O)N3CCN(c4ccccc4F)CC3)ccc21,107%
11,Cc1cccc(CSc2nc(=O)c3c(n2C)NC(=O)CC3c2cccc(O)c2)c1 (stereo unspecified),46%
12,CCCOc1ccc(C(=O)Nc2cc(-c3nc4ccccc4[nH]3)ccc2C)cc1,44% (active)
13,CCc1ccc(N(CC)C(=O)c2ccc3c(=O)n4c(nc3c2)CCCCC4)cc1,86%
14,Cc1ccc(-n2nc(C)c3c(C(=O)NCCc4ccc(S(N)(=O)=O)cc4)cc(C)nc32)cc1,118%
15,O=C(Cn1c2[n+](c3ccccc31)CC(O)CS2)N1CCCCC1 (stereo unspecified),72%
16,CCc1cccc(C)c1NC(=O)CN1CCCN(Cc2ccc(C)cc2)S1(=O)=O,8% (active)
17,Cc1ccc(-c2nc3ncccn3c2Nc2ccc3c(c2)OCCO3)cc1,79%
18,CCc1ccc(CN2C(=O)c3ccccc3C2C(=O)NC2CCCCCC2)cc1 (stereo unspecified),75%
19,COc1ccccc1OCC(=O)NCC(c1ccc(Cl)cc1)N1CCCCC1 (stereo unspecified),61%
20,CCOc1cc(-c2nc(-c3ccc(-c4ccc(OC)cc4)nc3OC)no2)cc(OCC)c1OCC,75%
21,CCOc1ccc(NC(=O)Cn2nc3c(cc2=O)CC(C)CC3)cc1 (stereo unspecified),98%
22,O=C(Cn1c(SCCOc2ccccc2Cl)nc2ccccc21)N1CCCCC1,34% (active)
23,CCCCC(c1nnnn1C(C)C)N1CCN(c2ccc(F)cc2)CC1 (stereo unspecified),85%

row,SMILES,survival
1,N#Cc1ccc(-c2cccnc2)n(CC(=O)N2CCOCC2)c1=O,106%
2,O=C(c1noc2c1CCCCC2)N1CCN(c2cccc(Cl)c2)CC1,69%
3,CSc1ccc(CCNC(=O)c2cc3cc4cc(C)ccc4nc3s2)cc1,144%
4,CCn1c(CNC(=O)c2ccc(OC)cc2)nnc1SCC(=O)Nc1ccc(F)cc1,130%
5,CNC(=O)c1c(NC(=O)c2ccc(S(=O)(=O)N3CCCCC3)cc2)sc2c1CCC2,0% (active)
6,CCS(=O)(=O)c1ncc(Cl)c(C(=O)N(Cc2ccccc2)Cc2ccco2)n1,52%
7,CCOc1ccc2nc(Cl)c(C3CC(c4ccc(OC)cc4)=NN3S(C)(=O)=O)cc2c1 (stereo unspecified),127%
8,Oc1ccccc1-c1nc(-c2cccs2)c(-c2cccs2)[nH]1,0% (active)
9,O=C(NCCCN1CCN(c2ccccc2)CC1)c1ccc2nc(Cc3ccccc3)oc2c1,92%
10,CCn1cc(C(=O)NCc2ccccc2Cl)c(=O)c2cc(S(=O)(=O)N3CCOCC3)ccc21,75%
11,CCn1c(=O)c2sccc2n2c(CCCC(=O)N3CCN(c4ccccc4OC)CC3)nnc12,91%
12,COc1ccc(C)cc1NS(=O)(=O)c1c(C(=O)N2CCC(C)CC2)c(C)n(C)c1C,89%
13,CC1CCN(CCCNC(=O)c2cc(Sc3ccc(F)cc3)nc3ccccc23)CC1,68%
14,Cc1ccc(C)c(-c2nc(Cn3c(=O)cc(-c4ccccc4)c4c(C)nn(C)c43)c(C)o2)c1,130%
15,O=C(NC1CCCCCC1)c1ccc2c(c1)sc1nc(-c3ccccc3)cn12,55%
16,COc1ccc(OC)c(NC(=O)CCCc2nnc3n(C(C)C)c(=O)c4sccc4n23)c1,74%
17,COc1ccc(-c2nc3ccccc3n2Cc2ccc(Cl)cc2)cc1,6% (active)
18,O=C(Nc1nnc(S(=O)(=O)Nc2ccccc2)s1)C1CCCCC1,31% (active)
19,CC(C)OCCCNC(=O)c1ccc2c(c1)N(Cc1c(F)cccc1Cl)C(=O)c1ccccc1S2,76%
20,CN1CCN(Cc2nnnn2CC2CCCO2)CC1 (stereo unspecified),95%
21,CC(C)c1ccc(C(=O)Nc2ccc(-c3nc4ccccc4s3)c(Cl)c2)cc1,216%
22,CCOC(=O)c1c(Nc2ccc(OCC)cc2)nnc(-c2ccccc2)c1-c1ccccc1,-2% (active)
23,CC(=O)N1c2ccc(S(=O)(=O)NCCC(=O)Nc3ccc(Br)c(C)c3)cc2CC1C (stereo unspecified),90%

row,SMILES,survival
1,CCOC(=O)c1ccc(NC(=O)CCc2c(C)nc3c(c(C)nn3C)c2C)cc1,93%
2,CCOc1ccc(CCNC(=O)CS(=O)(=O)Cc2nc(-c3ccc(OC)cc3)oc2C)cc1,83%
3,COc1ccc(Cn2ccc3nc(C)c(C(=O)Nc4ccc(F)cc4)cc3c2=O)cc1,20% (active)
4,CCCOC1(C(F)(F)F)NC(=O)N(c2ccc(Cl)cc2)C1=O (stereo unspecified),66%
5,Cc1ccc(SCC(=O)Nc2ccc3oc(-c4ccccc4C)nc3c2)cc1,50%
6,CCCN(C(=O)Cn1ncc2c([nH]c3ccccc32)c1=O)c1ccc(F)cc1,101%
7,COc1ccc(Nc2nc(-c3ccccc3)c3cc(Br)ccc3n2)cc1,23% (active)
8,COc1ccc(C2C=C(c3ccccc3)Nc3nc(NC(C)=O)nn32)cc1 (stereo unspecified),53%
9,O=C(CCC1N=C2c3ccccc3N=C(SCc3ccc(Cl)cc3)N2C1=O)N1CCN(c2ccccc2)CC1 (stereo unspecified),91%
10,COc1cccc2c1Oc1nc(-c3ccccc3)nc(SCC(=O)N3CCCCC3)c1C2,100%
11,Cc1cc(C)cc(NC(=O)c2oc3ccc4c(c3c2C)C(=O)CC(C)(C)O4)c1,89%
12,Cc1cccc(NC(=O)Cn2c(C(F)(F)F)nc3ccccc32)c1C,31% (active)
13,Cc1nc2nc(SCC(=O)NCc3ccccc3)nn2c(C)c1Cc1ccccc1Cl,147%
14,CCCSCCCNC(=O)CN1C(=O)COc2ccc(S(=O)(=O)N3CCCC3)cc21,71%
15,Cc1cccc(N2CCN(c3nc4ccccc4c4nc(-c5ccccc5)nn34)CC2)c1C,92%
16,Cc1cc(C(=O)Nc2ccc(-n3c(C)nc4ccccc4c3=O)cc2)ccc1[N+](=O)[O-],131%
17,COc1ccc(-c2cc(C(=O)Oc3ccc(C)c(C)c3)c3ccccc3n2)cc1,40% (active)
18,COc1ccc(NC(=O)c2ccco2)cc1NC(=O)c1c(OC)cccc1OC,51%
19,Cc1ccc(CSc2cn(CC(=O)N3CCCCCC3)c3ccccc23)cc1,84%
20,CCOc1ccc(NS(=O)(=O)c2ccc3[nH]cc(C(=O)NCC4CCCO4)c(=O)c3c2)cc1 (stereo unspecified),87%
21,COc1cccc(N2C(=O)CSC23C(=O)N(Cc2ccccc2)c2ccccc23)c1 (stereo unspecified),80%
22,COc1ccc(-c2noc(-c3ccc(N4CCN(c5ccc(OC)cc5)CC4)c([N+](=O)[O-])c3)n2)cc1,47%
